The nature of assay [1]: qHTS assay to identify small molecule agonists of the androgen receptor (AR) signaling pathway in the presence of an antagonist - cell viability counter screen (AID 1259379).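 Also: MDA-kb2 human breast cancer cells carrying an MMTV luciferase reporter; series mostly up to about 92 µM; nearly all actives have a fitted effect of over 25% in size.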 The method in brief:
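Cytotoxicity counter-screen run in the same wells as the nilutamide-challenged (3.0 µM final) AR agonist assay in MDA-kb2 cells. Compounds tested at 15 concentrations for 16 h, 37 °C without CO2; CellTiter-Fluor fluorescence read.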
(In general: Quantitative high-throughput screening tests each substance at several concentrations.)

The nature of assay [2]: qHTS assay to identify small molecule agonists of the estrogen receptor beta (ER-beta) signaling pathway - cell viability counter screen (AID 1259380). Also: nearly all actives have a fitted effect of over 30% in size. The method in brief:
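Cell viability counter screen: CellTiter-Glo luminescence (30 min, room temperature) measured in the same wells as the beta-lactamase readout, after 16 hr compound exposure at 37C of ER-beta-bla HEK293T cells in 2% charcoal-stripped FBS medium.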

Assay [3] deals with Estrogen receptor (Homo sapiens) (UniProt P03372). The experiment in a line: qHTS assay to identify small molecule agonists of the estrogen receptor alpha (ER-alpha) signaling pathway in the presence of an antagonist (AID 1259383; calls by dose curve; also: top concentration of the series differs between compounds; nearly all actives have a fitted effect of over 15% in size). The method in brief:
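Agonist-mode confirmation run in the presence of 10.0nM (final) ICI-182,780 antagonist. The reporter was ERE-driven luciferase in VM7Luc4E2 cells, grown in charcoal-stripped serum. Cells were exposed to 15-concentration compound series for 22hr, then ONE-Glo luminescence was read.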

Assay [4] can be described thus: qHTS assay to identify small molecule agonists or antagonists of the thyroid stimulating hormone receptor (TSHR) signaling pathway - wild type cell line counter screen (AID 1259384; calls by dose curve). The procedure, abridged: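 Counter screen in untransfected Hek293: compounds (15-point titration, triplicate) plus phosphodiesterase inhibitor Ro20-1724 added after 18 h plating; 30 min RT. Intracellular cAMP via competitive d2/cryptate immunoassay, 1 h incubation.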

Assay [5] concerns the target Thyrotropin receptor (Homo sapiens) (UniProt P16473). Briefly: qHTS assay to identify small molecule antagonists of the thyroid stimulating hormone receptor (TSHR) signaling pathway (AID 1259385; calls by dose curve; also: nearly all actives have a fitted effect of over 20% in size). The procedure, abridged: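 Antagonist mode: compound-treated TSHR-expressing HEK293 cells were stimulated with 1.5 ng/mL TSH (final) in presence of Ro20-1724 for 30 min at RT. HTRF cAMP detection after 1 h; each compound tested at 15 concentrations, triplicate.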

A short description of assay [6]: qHTS assay to identify small molecule agonists of the estrogen receptor alpha (ER-alpha) signaling pathway in the presence of an antagonist - cell viability counter screen (AID 1259386). Also: series mostly up to about 92 µM; nearly all actives have a fitted effect of over 30% in size. The method in brief: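 Compounds tested at 15 concentrations for 22 h at 37C alongside 10.0nM (final) ICI-182,780 antagonist, in VM7Luc4E2 cells grown in phenol red-free, charcoal-stripped medium. Viability read by CellTiter-Fluor fluorescence after 1 h reagent incubation.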

Assay [7] addresses Progesterone receptor (Homo sapiens) (UniProt P06401). Briefly: qHTS assay to identify small molecule antagonists of the progesterone receptor (PR) signaling pathway (AID 1346795; active = well fitted inhibition curve with a large enough effect in the signal ratio in the repeat runs, not every such curve was filed as active; the % refers to the signal ratio; also: potency is read from the fitted curve at half-maximal effect). The method in brief:
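PR-UAS-bla HEK293T cells with beta-lactamase reporter under UAS control, in 2% charcoal-stripped FBS, treated with compounds plus 1 nM promegestone (R5020, final) for 16 hr at 37C. Read-out: FRET beta-lactamase substrate fluorescence after 2 hr at room temperature.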

The nature of assay [8]: qHTS assay to identify small molecule antagonists of the progesterone receptor (PR) signaling pathway - cell viability counter screen (AID 1346798). Also: nearly all actives have a fitted effect of over 50% in size. Also: potency is read from the fitted curve at half-maximal effect. As to activity change, negative = cytotoxicity: series mostly up to about 92 µM. The method in brief: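 PR-UAS-bla HEK293T cells, 3,000/well in 2% charcoal-stripped FBS medium, dosed with compounds plus R5020 agonist and incubated 16 h at 37C. Viability then measured in the same wells by CellTiter-Glo luminescence after 30 min at RT.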

A short description of assay [9]: qHTS assay to identify small molecule antagonists of the TGF-beta/Smad signaling pathway - cell viability counter screen (AID 1346824). Also: nearly all actives have a fitted effect of over 50% in size. The procedure, abridged:
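Cytotoxicity counter-screen run in the same wells as the beta-lactamase Smad reporter read: CellTiter-Glo luminescence after 30 min at room temperature. HEK 293T SBE-bla cells had 5 hr compound exposure at 37 C with TGF-beta1 (0.25 ng/mL stock).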

Assay [10] is described as follows: qHTS assay to identify small molecule agonists of the TGF-beta/Smad signaling pathway - cell viability counter screen (AID 1346829). Also: top concentration of the series differs between compounds; nearly all actives have a fitted effect of over 45% in size. The method in brief: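 Here the cytotoxicity of library compounds is measured in SBE-bla HEK 293T cells treated for 5 hr, using CellTiter-Glo added to wells already read for the beta-lactamase reporter.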
The nature of assay [11]: qHTS assay to identify small molecule agonists of the TGF-beta/Smad signaling pathway (AID 1346859; active = well fitted activation curve with a large enough effect in the signal ratio in the repeat runs, not every such curve was filed as active; the % refers to the signal ratio; also: series mostly up to about 77 µM). The procedure, abridged:
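SBE-bla HEK293T cells plated overnight, then compound exposure for 5 h at 37 C. Beta-lactamase reporter read with LiveBLAzer B/G FRET substrate after 2 h at room temperature, fluorescence at 405 nm excitation, 460/530 nm emission.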

Assay [12] is described as follows: qHTS assay to identify small molecule antagonists of the estrogen receptor beta (ER-beta) signaling pathway - cell viability counter screen (AID 1259382).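 Also: HEK293T cells carrying ER-beta-UAS-bla reporter stimulated with estradiol; series mostly up to about 92 µM; nearly all actives have a fitted effect of over 55% in size.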 The procedure, abridged: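 Cytotoxicity was measured in the same wells by CellTiter-Glo luminescence after 30 min at room temperature. Cells were ER-beta-bla HEK293T in charcoal-stripped serum, given compound together with 1 nM E2 and incubated 16 h at 37C.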

The target in assay [13] is Progesterone receptor (Homo sapiens) (UniProt P06401). The experiment in a line: qHTS assay to identify small molecule agonists of the progesterone receptor (PR) signaling pathway (AID 1346784; calls by dose curve; also: nearly all actives have a fitted effect of over 30% in size). The method in brief: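 PR-UAS-bla HEK 293T cells (beta-lactamase reporter under UAS) in 2% charcoal-stripped FBS, dosed with 23 nL compound after 6 hr, incubated 16hr at 37C. LiveBLAzer B/G FRET substrate added, fluorescence read after 2 hours.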
Sequence of Progesterone receptor (Homo sapiens) (P06401 whole entry, looked up): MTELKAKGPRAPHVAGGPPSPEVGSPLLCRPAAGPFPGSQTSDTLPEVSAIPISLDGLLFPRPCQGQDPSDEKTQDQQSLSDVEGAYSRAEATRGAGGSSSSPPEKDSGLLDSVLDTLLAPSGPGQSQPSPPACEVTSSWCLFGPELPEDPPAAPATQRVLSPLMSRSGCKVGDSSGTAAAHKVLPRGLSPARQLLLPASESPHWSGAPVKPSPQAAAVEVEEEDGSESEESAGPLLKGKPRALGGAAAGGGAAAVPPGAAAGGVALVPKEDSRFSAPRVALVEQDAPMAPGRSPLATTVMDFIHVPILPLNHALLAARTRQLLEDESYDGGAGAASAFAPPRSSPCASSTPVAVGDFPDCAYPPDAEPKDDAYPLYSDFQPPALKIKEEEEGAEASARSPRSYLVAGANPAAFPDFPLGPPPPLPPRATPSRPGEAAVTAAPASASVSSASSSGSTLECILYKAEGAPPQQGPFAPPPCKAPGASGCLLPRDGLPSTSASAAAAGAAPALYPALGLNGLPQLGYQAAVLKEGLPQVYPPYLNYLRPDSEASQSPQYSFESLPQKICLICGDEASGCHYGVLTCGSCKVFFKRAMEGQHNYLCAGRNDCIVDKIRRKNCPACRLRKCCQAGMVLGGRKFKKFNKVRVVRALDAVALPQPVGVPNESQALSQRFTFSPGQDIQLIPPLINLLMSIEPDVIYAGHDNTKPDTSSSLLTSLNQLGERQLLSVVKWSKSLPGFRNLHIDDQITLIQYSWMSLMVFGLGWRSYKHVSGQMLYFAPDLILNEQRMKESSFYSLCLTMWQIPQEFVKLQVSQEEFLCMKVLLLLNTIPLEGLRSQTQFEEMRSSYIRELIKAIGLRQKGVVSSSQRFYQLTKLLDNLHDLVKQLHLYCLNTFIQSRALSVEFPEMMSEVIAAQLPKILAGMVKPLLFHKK

Assay [14] is described as follows: qHTS assay to identify small molecule agonists of the progesterone receptor (PR) signaling pathway - cell viability counter screen (AID 1346799; calls by dose curve; also: nearly all actives have a fitted effect of over 45% in size; also: potency is read from the fitted curve at half-maximal effect). The procedure, abridged: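 Counter screen in the PR-UAS-bla HEK293T wells (2% charcoal-stripped FBS, 16 h compound exposure at 37 C) after the bla read. CellTiter-Glo added, 30 min at room temperature, luminescence read as cell viability.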

The target of assay [15] is Thyrotropin-releasing hormone receptor (Homo sapiens) (UniProt P34981). Briefly: qHTS assay to identify small molecule agonists of the thyrotropin-releasing hormone receptor (TRHR) signaling pathway (AID 1346891; calls by dose curve; also: series mostly up to about 58 µM). The procedure, abridged:
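HEK293 cells expressing TRHR plated 18 h at 37 C/5% CO2, calcium dye-loaded 2 h at 37 C, then compound added (agonist mode); kinetic calcium fluorescence read 3 min at 1 s intervals; 15 concentrations in triplicate.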

Assay [16] has as its target Estrogen receptor beta (Homo sapiens) (UniProt Q92731). Briefly: qHTS assay to identify small molecule agonists of the estrogen receptor beta (ER-beta) signaling pathway (AID 1259377; active = well fitted activation curve with a large enough effect in the signal ratio in the repeat runs, not every such curve was filed as active; the % refers to the signal ratio). The method in brief: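 ER-beta-UAS-bla HEK293T cells in medium with 2% charcoal-stripped FBS were exposed to compounds for 16 h at 37C. Beta-lactamase reporter activity was read as fluorescence after 2 h with LiveBLAzer B/G FRET substrate at room temperature.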

Assay [17] addresses Androgen receptor (Homo sapiens) (UniProt P10275). Briefly: qHTS assay to identify small molecule agonists of the androgen receptor (AR) signaling pathway in the presence of an antagonist (AID 1259381; calls by dose curve; also: nearly all actives have a fitted effect of over 15% in size). The method in brief: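 Agonist-mode confirmation run against 3.0 uM final nilutamide: compounds titrated at 15 concentrations onto MDA-kb2 MMTV-luciferase reporter cells. Luminescence measured with ONE-Glo following 16 hr incubation, 37C, 0% CO2.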

The target in assay [18] is Thyrotropin-releasing hormone receptor (Homo sapiens) (UniProt P34981). The experiment in a line: qHTS assay to identify small molecule antagonists of the thyrotropin-releasing hormone receptor (TRHR) signaling pathway (AID 1346877; active = well fitted inhibition curve with a large enough effect in the repeat runs, not every such curve was filed as active; also: series mostly up to about 51 µM). The method in brief:
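Antagonist mode: after a 5 min room-temperature compound exposure, cells were stimulated with 1 nM (final) TRH. Dye-loaded TRHR-HEK293 cells were used, and calcium-dependent fluorescence was followed for 3 min, with 15-point titrations run in triplicate.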

For assay [19], the target named is Estrogen receptor beta (Homo sapiens) (UniProt Q92731). Briefly: qHTS assay to identify small molecule antagonists of the estrogen receptor beta (ER-beta) signaling pathway (AID 1259378; active = well fitted inhibition curve with a large enough effect in the signal ratio in the repeat runs, not every such curve was filed as active; the % refers to the signal ratio). The procedure, abridged:
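Antagonist mode: compounds added to beta-lactamase reporter HEK293T ER-beta-UAS cells stimulated with E2 (1nM final), 16 hr at 37C. LiveBLAzer B/G FRET substrate, 2 hours room temperature, fluorescence read-out.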

The structures appear in SMILES notation. Unmarked numbers belong to inactive results. Records with an inconclusive call do not appear. Activity calls are given as the source filed them. Unless noted, calls follow the shape of the dose curve; as a rule, active = well fitted curve in the direction sought with a large enough effect in the repeat runs; inconclusive = weak or mixed curves; inactive = no such curve, though single readings can be large; an effect the other way counts as inactive or inconclusive.
% is scaled to controls: 0 for no effect and ±100 for the full control effect.

Sequence of Estrogen receptor beta (Homo sapiens) (Q92731 whole entry, looked up): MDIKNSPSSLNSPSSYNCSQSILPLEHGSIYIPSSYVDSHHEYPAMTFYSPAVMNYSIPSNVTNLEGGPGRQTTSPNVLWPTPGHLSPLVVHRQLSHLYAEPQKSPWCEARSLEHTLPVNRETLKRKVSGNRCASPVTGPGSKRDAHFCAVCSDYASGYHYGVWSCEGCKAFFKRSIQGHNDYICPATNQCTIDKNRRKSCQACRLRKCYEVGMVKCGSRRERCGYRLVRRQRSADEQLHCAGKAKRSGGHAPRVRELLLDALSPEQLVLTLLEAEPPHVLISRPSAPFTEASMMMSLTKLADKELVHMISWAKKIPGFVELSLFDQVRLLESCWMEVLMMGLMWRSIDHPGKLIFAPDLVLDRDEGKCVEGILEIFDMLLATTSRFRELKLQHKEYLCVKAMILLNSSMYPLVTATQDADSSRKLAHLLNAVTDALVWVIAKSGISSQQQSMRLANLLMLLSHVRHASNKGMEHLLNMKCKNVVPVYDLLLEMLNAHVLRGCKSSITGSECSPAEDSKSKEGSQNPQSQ
Sequence of Thyrotropin receptor (Homo sapiens) (P16473 whole entry, looked up): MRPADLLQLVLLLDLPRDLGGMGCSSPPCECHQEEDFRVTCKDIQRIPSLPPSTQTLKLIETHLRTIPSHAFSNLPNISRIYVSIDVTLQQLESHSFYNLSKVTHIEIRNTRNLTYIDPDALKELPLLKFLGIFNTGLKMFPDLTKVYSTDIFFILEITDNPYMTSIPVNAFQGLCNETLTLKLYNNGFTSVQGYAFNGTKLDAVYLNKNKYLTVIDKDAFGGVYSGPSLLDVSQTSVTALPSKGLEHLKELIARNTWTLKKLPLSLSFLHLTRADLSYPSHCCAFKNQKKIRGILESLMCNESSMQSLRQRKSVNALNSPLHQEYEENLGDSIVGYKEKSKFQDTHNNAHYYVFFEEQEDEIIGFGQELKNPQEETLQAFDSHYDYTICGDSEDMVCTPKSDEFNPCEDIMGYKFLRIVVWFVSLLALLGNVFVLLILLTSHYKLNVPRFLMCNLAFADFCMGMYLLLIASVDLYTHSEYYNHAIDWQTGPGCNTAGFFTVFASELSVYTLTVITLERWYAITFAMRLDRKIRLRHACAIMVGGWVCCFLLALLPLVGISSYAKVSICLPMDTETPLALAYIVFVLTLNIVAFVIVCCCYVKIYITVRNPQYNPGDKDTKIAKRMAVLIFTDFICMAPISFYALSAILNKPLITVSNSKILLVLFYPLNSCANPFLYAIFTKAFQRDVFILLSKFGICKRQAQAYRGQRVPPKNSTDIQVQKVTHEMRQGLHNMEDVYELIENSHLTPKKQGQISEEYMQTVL
Sequence of Estrogen receptor (Homo sapiens) (P03372 whole entry, looked up): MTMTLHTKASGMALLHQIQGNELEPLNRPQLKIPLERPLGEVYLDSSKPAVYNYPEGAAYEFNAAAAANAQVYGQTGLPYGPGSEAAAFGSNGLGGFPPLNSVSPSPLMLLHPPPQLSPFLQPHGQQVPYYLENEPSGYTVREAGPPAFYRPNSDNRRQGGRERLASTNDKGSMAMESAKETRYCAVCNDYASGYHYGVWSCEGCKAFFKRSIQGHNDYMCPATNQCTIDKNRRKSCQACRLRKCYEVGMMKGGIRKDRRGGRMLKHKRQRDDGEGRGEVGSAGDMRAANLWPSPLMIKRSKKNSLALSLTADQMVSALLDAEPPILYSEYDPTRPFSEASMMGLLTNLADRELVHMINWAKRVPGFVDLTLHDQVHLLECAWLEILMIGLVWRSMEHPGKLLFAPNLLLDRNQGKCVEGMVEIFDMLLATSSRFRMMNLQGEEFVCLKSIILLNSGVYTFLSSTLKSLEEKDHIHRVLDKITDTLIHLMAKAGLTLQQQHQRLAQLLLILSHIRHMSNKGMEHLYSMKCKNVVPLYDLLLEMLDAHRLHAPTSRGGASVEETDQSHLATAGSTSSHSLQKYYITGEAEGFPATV
Sequence of Thyrotropin-releasing hormone receptor (Homo sapiens) (P34981 whole entry, looked up): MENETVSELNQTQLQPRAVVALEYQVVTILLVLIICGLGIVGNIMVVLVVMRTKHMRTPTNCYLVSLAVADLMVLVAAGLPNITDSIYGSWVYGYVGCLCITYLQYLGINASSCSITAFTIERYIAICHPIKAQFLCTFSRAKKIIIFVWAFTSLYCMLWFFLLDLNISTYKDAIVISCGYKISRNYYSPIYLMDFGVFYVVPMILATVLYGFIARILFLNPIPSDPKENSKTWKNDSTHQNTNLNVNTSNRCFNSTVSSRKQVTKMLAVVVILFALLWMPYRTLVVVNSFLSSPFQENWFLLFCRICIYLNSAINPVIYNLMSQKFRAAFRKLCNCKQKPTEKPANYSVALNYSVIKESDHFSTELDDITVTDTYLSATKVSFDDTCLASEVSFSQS
Sequence of Androgen receptor (Homo sapiens) (P10275 whole entry, looked up): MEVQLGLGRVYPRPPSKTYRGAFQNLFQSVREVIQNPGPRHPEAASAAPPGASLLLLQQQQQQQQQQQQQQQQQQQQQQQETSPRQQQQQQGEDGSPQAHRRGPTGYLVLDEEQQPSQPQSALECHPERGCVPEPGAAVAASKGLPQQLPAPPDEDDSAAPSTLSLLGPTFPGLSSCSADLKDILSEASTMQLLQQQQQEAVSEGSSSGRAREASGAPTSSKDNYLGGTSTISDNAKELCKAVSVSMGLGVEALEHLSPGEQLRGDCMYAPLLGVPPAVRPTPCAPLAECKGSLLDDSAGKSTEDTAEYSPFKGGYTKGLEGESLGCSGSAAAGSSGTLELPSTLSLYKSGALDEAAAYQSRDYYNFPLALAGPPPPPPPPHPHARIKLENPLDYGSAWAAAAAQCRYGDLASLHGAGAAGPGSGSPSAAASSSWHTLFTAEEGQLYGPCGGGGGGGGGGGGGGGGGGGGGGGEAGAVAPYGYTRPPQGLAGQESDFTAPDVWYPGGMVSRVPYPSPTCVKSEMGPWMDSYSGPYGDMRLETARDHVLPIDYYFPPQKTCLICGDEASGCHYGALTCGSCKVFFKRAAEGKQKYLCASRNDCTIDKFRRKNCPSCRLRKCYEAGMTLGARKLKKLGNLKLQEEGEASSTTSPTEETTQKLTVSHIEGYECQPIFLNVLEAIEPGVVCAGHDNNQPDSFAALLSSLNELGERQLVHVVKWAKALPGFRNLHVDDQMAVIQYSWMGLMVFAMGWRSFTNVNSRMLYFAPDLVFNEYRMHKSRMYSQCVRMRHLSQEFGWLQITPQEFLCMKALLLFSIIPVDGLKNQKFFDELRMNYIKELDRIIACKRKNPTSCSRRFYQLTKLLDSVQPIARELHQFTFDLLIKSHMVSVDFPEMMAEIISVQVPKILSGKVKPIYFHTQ

Consider `CCCCN1C=CN(C)C1`, for which the activity change, negative = cytotoxicity was 0.886% [at 19 µM] in assay [1]; 2.46% [at 19 µM] in assay [2]; 0.508% [at 19 µM] in assay [6]; -2.54% [at 18.9 µM] in [8]; -1.56% [at 15.8 µM] in assay [10]. The activation in assay [3] was 0.706% [at 19 µM]; in assay [11], 4.63% [at 15.8 µM]. Besides, in assay [4], the cAMP activity change is -4.22% [at 18.9 µM]. The activity change, negative = inhibition is 1.39% [at 19 µM] in assay [5] and 3.82% [at 18.9 µM] in assay [7]. Moreover, in assay [9], the viability change, negative = cytotoxic was -11.6% [at 15.8 µM].
As for `O=C(O)CNC(=O)c1ccc(CO)o1`, the Potency result in assay [1], in assay [2], in [6], in assay [13], in [7] and in assay [8] was “inactive” in each case. The Potency entry in assay [14] and in assay [15] was “inactive” each time. The outcome in assay [12], in assay [3], in [9], in assay [10] and in [11] was inactive.
For `O=S(=O)(O)c1cccc2ccccc12`, the Potency result in assay [1], in assay [2], in [6], in assay [13], in assay [7] and in [8] was “inactive” each time. In addition, the Potency entry in [14] and in assay [15] was “inactive” in each case. In addition, the result in assay [12], in assay [4], in assay [5], in [9], in [10] and in assay [11] was inactive.
With `CO[C@@]1(NC(=O)C(C(=O)O)c2ccc(O)cc2)C(=O)N2C(C(=O)O)=C(CSc3nnnn3C)CO[C@@H]21` (stereo not given in full), the Potency result in [1], in [2], in [6], in [7], in assay [8] and in assay [14] was “inactive” in each case. For the same compound, in assay [15], the Potency result was “inactive”. Moreover, the outcome in [12], in assay [3], in [4], in assay [5], in assay [9] and in [10] was inactive. Besides, in assay [11], the call was inactive.
Turning to `O=C(c1ccccc1O)c1ccccc1O`, the Potency result in assay [16], in assay [1], in [2], in assay [17], in assay [6] and in [8] was “inactive” in each case. Further, the Potency entry in assay [14] was “inactive”. For the same compound, the result in [12], in [3], in assay [4], in [5], in assay [9] and in assay [11] was inactive. Moreover, in assay [7], the Potency is 27 µM (active).
Regarding `CC1=NN(c2cccc(S(=O)(=O)O)c2)C(=O)C1`, the Potency result in assay [1], in [2], in assay [17], in [6], in assay [13] and in assay [7] was “inactive” in each case. Also, the Potency entry in assay [15] is “inactive”. Besides, the call in assay [12], in assay [3], in assay [4], in assay [5], in assay [9] and in assay [10] was inactive. Further, the outcome in assay [11] and in assay [18] was inactive.
Take `CCCn1cc[n+](C)c1C`: the Potency entry in [1], in [2], in assay [6], in [13], in assay [7] and in [8] was “inactive” each time. The call in [12], in assay [9], in [10] and in [11] was inactive.
Regarding `COc1cc(C)nc(-n2nc(C)cc2OC)n1`, the Potency entry in assay [2] and in [6] was “inactive” throughout. Further, the compound was called inactive in assay [4], in assay [5], in assay [9], in assay [10] and in assay [11]. Moreover, the Potency in assay [8] is 11.9 µM (active); in [14], 8.41 µM (active).
`CCCCCCCCCCCCSC`: the Potency result in [16], in assay [19], in assay [2], in assay [6], in assay [7] and in [8] was “inactive” each time. Besides, the Potency entry in assay [14] and in assay [15] was “inactive” each time. Also, the compound was called inactive in assay [12], in [4], in assay [5], in [9], in assay [10] and in assay [11]. Besides, the result in assay [18] was inactive.
For `NCCCC[C@H](N[C@@H](CCc1ccccc1)C(=O)O)C(=O)N1CCC[C@H]1C(=O)O`, the Potency result in [1], in assay [2], in assay [6], in assay [13], in assay [7] and in assay [8] was “inactive” each time. In addition, the Potency result in assay [14] was “inactive”. In addition, the compound was called inactive in assay [12], in assay [9] and in [11].

These data come from PubChem BioAssay (Tox21).
